Test [1] has as its target Estrogen receptor (Homo sapiens) (UniProt P03372). Briefly: qHTS assay for small molecule agonists of estrogen receptor alpha signaling (AID 588514).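 Also: 0% = vehicle only and 100% = reference agonist; nearly all actives have a fitted effect of over 70% in size.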 Put shortly:
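Read-out: CCF4 fluorescence from a beta-lactamase reporter in ER-alpha-UAS-bla HEK 293 cells after 18 hrs of compound exposure at 37 C. Normalized to 20 nM 17-beta-estradiol (100%) and DMSO (0%).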
In general terms: Quantitative high-throughput screening tests each substance at several concentrations.

Test [2] concerns the target Glucocorticoid receptor (Homo sapiens) (UniProt P04150). Briefly: qHTS assay for small molecule agonists of glucocorticoid receptor signaling (AID 588532; active = well fitted curve in the direction sought with a large enough effect in the signal ratio, with a control signal flat; the % refers to the signal ratio;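 also: 100% = dexamethasone at 0.1 µM and 0% = DMSO only wells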). As to conditions: HeLa MMTV-bla, beta-lactamase ratio, agonist, 18 h; hits give high values; percent of dexamethasone control, DMSO zero. The essentials: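 HeLa GRE-bla reporter cells; 18 h compound exposure at 37 C; 2 h CCF4 loading at room temperature; fluorescence at 460 and 530 nm; EC50 by Hill equation.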

Test [3] concerns the target Peroxisome proliferator-activated receptor gamma (Homo sapiens) (UniProt P37231). Briefly: qHTS assay for small molecule antagonists of peroxisome proliferator-activated receptor gamma signaling (AID 588537; active = well fitted inhibition curve with a large enough effect in the signal ratio, with a control signal flat, not every such curve was filed as active; the % refers to the signal ratio;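 also: reporter cells co-stimulated with 50 nM rosiglitazone agonist during compound treatment; % of control where 0% means no effect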). Put shortly: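 Read-out: CCF4 fluorescence (ex 405, em 460/530 nm) after 2 h at RT. Cells were HEK293 carrying a UAS-bla reporter and treated 16 h at 37 C with compound plus rosiglitazone (50 nM final). Normalized to rosiglitazone and DMSO.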

For test [4], the target named is Thyroid hormone receptor beta (Homo sapiens) (UniProt P10828). Briefly: qHTS assay for small molecule antagonists of thyroid hormone receptor beta signaling (AID 588547; active = well fitted inhibition curve with a large enough effect in the signal ratio, with a control signal flat, not every such curve was filed as active; the % refers to the signal ratio; also: potency is read from the fitted curve at half-maximal effect). Particulars: TR-UAS-bla HEK293, beta-lactamase ratio, antagonist mode, 18 h. The essentials: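 TR-UAS-bla GripTite HEK293 cells in 2% charcoal/dextran FBS medium; compounds 0.59 nM to 92 uM with T3 at 0.4nM final, 18 h at 37 C. Beta-lactamase read by CCF4 fluorescence (460/530 nm); Hill fits gave IC50 and efficacy.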

Test [5] can be described thus: qHTS assay for small molecule agonists of the antioxidant response element (ARE) signaling pathway (AID 651741; active = well fitted activation curve with a large enough effect in the signal ratio; the % refers to the signal ratio; also: potency is read from the fitted curve at half-maximal effect; as to activation: % of control where 0% means no effect). Put shortly: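 HepG2 ARE-bla reporter cells, 2,000/well; 5 h settle at 37 C/5% CO2; compound pin transfer (23 nL, DMSO); 16 h at 37 C; LiveBLAzer B/G FRET substrate, 2 h RT; fluorescence intensity read.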
Test [6] deals with Androgen receptor (Homo sapiens) (UniProt P10275). The test is described as follows: qHTS assay for small molecule agonists of androgen receptor signaling (AID 588515; active = well fitted curve in the direction sought with a large enough effect in the signal ratio, with a control signal flat; the % refers to the signal ratio; also: % is scaled to controls: 0 for no effect and ±100 for the full control effect). Particulars: AR-UAS-bla HEK293, beta-lactamase ratio, agonist 16 h; activation: hits give high values. The essentials:
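Stimulation of an AR-responsive β-lactamase reporter in GripTite HEK293 cells was measured after 16 h compound exposure at 37 °C, via CCF4 fluorescence after 2 h RT. EC50 from Hill fits, normalized to R1881 at 30 nM.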

For test [7] the target is unchanged. Briefly: qHTS assay for small molecule antagonists of androgen receptor signaling (AID 588516; active = well fitted curve in the direction sought with a large enough effect in the signal ratio, with a control signal flat, not every such curve was filed as active; the % refers to the signal ratio; also: % is scaled to controls: 0 for no effect and ±100 for the full control effect). The essentials: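 Cells were plated and incubated 5 h, compounds added in titration, then R1881 (10 nM final) as agonist. After 16 h at 37 C, CCF4 substrate was loaded for 2 h at room temperature and fluorescence measured.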
Test [8] has as its target Bile acid receptor (Homo sapiens) (UniProt Q96RI1). Briefly: qHTS assay for small molecule antagonists of farnesoid X receptor signaling (AID 588526). Also: % is scaled to controls: 0 for no effect and ±100 for the full control effect. Put shortly:
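Antagonist mode: titrated compounds tested against chenodeoxycholic acid stimulation (normalized to 50 uM CDCA and DMSO) in GeneBLAzer HEK293T cells for 16 h. Beta-lactamase read by CCF4 fluorescence; IC50 from Hill fits.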

For test [9], the target named is Glucocorticoid receptor (Homo sapiens) (UniProt P04150). The test is described as follows: qHTS assay for small molecule antagonists of glucocorticoid receptor signaling (AID 588533; active = well fitted inhibition curve with a large enough effect in the signal ratio, with a control signal flat, not every such curve was filed as active; the % refers to the signal ratio; also: % is scaled to controls: 0 for no effect and ±100 for the full control effect). Put shortly:
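Antagonist-mode qHTS: compound titrations added to GRE-bla HeLa cells, then dexamethasone 2 nM final; 18 h, 37 C. CCF4 FRET fluorescence normalized to dexamethasone and DMSO; IC50 from Hill fit.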

Records with an inconclusive call do not appear. A number with no mark means an inactive call. Active and inactive are the calls of the source. Unless noted, calls follow the shape of the full dose curve.

Estrogen receptor (Homo sapiens), sequence (P03372 whole entry, looked up): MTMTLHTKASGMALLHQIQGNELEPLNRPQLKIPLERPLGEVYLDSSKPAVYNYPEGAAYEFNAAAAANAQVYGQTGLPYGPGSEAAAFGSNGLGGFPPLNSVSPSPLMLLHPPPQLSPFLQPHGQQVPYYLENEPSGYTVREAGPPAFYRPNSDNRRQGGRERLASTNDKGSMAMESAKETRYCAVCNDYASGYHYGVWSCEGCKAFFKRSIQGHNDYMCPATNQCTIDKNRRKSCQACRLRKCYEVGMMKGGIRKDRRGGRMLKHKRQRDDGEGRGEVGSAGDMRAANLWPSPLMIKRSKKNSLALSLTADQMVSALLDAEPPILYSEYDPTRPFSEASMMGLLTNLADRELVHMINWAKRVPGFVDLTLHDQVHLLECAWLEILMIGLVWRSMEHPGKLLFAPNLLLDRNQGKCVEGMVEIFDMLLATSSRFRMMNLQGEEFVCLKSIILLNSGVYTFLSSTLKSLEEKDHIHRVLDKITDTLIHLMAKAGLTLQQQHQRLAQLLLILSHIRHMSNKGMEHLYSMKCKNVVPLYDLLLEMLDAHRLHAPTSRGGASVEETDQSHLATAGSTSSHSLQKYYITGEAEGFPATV
Thyroid hormone receptor beta (Homo sapiens), sequence (P10828 whole entry, looked up): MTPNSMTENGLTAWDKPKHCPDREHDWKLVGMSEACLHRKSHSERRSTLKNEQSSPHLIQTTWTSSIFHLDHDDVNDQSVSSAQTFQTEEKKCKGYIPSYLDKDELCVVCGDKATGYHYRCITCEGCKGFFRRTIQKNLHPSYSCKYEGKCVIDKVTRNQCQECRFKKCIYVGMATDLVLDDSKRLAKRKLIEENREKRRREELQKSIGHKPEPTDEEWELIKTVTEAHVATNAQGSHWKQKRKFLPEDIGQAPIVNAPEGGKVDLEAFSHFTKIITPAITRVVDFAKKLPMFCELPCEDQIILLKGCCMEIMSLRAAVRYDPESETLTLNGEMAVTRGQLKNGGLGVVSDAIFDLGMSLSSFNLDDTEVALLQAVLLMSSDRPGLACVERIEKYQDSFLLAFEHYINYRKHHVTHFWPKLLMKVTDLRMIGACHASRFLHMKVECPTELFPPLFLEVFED
Androgen receptor (Homo sapiens), sequence (P10275 whole entry, looked up): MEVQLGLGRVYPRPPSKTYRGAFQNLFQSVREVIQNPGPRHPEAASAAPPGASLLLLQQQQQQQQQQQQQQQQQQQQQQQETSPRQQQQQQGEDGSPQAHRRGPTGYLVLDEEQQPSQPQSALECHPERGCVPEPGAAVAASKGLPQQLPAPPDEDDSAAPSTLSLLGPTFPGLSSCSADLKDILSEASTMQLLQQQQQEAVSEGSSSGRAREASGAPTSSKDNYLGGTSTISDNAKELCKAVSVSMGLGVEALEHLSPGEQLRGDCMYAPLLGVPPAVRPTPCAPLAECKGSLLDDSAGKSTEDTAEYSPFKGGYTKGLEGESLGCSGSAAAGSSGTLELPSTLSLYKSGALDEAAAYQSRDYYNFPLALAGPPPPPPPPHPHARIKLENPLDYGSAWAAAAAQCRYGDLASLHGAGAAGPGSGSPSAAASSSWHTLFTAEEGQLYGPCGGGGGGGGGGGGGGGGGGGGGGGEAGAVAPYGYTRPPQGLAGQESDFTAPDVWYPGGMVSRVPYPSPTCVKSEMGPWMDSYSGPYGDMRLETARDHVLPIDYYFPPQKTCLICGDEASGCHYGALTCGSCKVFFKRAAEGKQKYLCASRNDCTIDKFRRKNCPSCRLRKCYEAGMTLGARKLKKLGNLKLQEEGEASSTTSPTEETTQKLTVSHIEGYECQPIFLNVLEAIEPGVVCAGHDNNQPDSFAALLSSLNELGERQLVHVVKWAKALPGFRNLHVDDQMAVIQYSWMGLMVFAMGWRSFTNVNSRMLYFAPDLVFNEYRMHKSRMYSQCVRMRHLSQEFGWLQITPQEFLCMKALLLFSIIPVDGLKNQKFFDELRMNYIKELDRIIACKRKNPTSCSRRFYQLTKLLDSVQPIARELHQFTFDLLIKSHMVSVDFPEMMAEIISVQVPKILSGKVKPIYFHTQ
Glucocorticoid receptor (Homo sapiens), sequence (P04150 whole entry, looked up): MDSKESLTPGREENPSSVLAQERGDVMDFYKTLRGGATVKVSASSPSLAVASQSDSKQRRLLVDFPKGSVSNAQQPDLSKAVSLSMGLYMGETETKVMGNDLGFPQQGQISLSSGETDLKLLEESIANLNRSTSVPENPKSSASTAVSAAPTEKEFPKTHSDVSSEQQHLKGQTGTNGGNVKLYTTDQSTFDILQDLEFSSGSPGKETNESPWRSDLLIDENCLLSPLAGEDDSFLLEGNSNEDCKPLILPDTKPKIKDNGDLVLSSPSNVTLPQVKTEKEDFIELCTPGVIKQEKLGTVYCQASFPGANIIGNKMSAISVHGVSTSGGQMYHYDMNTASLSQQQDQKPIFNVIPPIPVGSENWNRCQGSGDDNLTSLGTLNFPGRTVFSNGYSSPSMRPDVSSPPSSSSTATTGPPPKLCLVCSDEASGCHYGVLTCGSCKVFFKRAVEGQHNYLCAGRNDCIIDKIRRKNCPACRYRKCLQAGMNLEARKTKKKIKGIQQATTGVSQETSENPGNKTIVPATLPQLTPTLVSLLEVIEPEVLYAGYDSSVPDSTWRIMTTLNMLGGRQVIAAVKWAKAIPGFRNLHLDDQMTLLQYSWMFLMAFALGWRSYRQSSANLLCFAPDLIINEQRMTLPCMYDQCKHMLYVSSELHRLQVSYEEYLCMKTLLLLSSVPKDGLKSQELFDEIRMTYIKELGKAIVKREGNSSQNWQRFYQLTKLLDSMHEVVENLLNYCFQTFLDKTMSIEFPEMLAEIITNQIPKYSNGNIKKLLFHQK
Peroxisome proliferator-activated receptor gamma (Homo sapiens), sequence (P37231 whole entry, looked up): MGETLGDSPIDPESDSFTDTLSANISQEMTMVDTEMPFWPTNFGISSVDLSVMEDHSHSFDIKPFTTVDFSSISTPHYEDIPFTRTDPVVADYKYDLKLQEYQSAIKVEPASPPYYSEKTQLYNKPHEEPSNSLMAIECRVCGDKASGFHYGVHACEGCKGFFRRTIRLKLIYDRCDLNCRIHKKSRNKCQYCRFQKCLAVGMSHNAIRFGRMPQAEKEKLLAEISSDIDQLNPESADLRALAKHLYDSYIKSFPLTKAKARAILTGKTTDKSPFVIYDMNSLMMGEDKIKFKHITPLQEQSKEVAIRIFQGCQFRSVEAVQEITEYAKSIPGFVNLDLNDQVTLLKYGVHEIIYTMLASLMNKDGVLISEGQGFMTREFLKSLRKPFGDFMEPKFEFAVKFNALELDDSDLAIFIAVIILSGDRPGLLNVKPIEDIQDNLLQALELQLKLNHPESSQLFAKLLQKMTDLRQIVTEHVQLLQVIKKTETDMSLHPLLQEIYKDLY
Bile acid receptor (Homo sapiens), sequence (Q96RI1 whole entry, looked up): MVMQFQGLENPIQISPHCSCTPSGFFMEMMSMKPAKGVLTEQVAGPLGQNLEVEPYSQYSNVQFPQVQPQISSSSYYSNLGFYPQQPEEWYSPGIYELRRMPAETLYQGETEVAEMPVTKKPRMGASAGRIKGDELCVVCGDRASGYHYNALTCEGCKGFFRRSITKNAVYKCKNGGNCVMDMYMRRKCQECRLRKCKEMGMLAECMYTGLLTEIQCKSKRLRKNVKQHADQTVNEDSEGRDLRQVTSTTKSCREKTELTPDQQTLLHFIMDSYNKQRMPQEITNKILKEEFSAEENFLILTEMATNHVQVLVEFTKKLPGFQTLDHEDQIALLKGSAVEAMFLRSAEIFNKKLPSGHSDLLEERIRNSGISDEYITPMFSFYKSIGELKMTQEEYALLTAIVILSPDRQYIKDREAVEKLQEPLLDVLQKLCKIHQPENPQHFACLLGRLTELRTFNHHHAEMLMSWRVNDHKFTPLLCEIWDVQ

As for `O=c1[nH]sc2ccccc12`, the Potency entry in test [1] and in test [3] was “inactive” throughout. In addition, the activation in test [2] was -3.87%. The Potency in test [4] is 15.8 µM (active); in [5] it was 27.3 µM (active).
`O=S(=O)(O)c1ccc(N=Nc2cc(S(=O)(=O)O)c3ccccc3c2O)c2ccccc12`: the figures for the activation in test [6] and in test [2] were 11.4% and -5.27%, respectively. Moreover, the result in [7] was inactive. Further, the Potency result in test [8], in test [9] and in test [3] was “inactive” throughout.
With `CC(C)(C)c1cc(C(C)(C)C)c(O)c(C(C)(C)C)c1`, the Potency result in test [1] and in test [9] was “inactive” throughout. Further, the activation in [2] was 22.2%. In [4], the activity change % (negative = inhibition) is -16.9%.
Turning to `C=CC(=O)OCC(C)OCC(C)OCC(C)OC(=O)C=C` (stereo unspecified), the Potency entry in test [1], in [9] and in test [3] was “inactive” each time. Further, the activation in test [2] was -17.2%. The activity change % (negative = inhibition) in [4] was 0.874%.
With `O=C(O)c1cc2ccccc2cc1O`, the activation in [6] was -7.51%; in test [2], 2.47%. For the same compound, in [7], the result was inactive. Further, the Potency result in test [9] was “inactive”.
Consider `CC1(C)C(=O)N(Br)C(=O)N1Br`, for which the activation in test [6] is -9.37%; in [2] it was 5.17%. Also, the compound was called inactive in [7]. The Potency result in [9] and in [3] was “inactive” in each case. In [4], the activity change % (negative = inhibition) was 6.14%.
For `Cc1nn(C)c(Oc2ccccc2)c1/C=N/OCc1ccc(C(=O)OC(C)(C)C)cc1`, the Potency entry in test [1] and in [9] was “inactive” in each case. For the same compound, the activation in [2] was -3.9%. Moreover, the activity change % (negative = inhibition) in test [4] is -18.8%.
As for `O=C=NCCCCCCN=C=O`, the Potency result in [1] and in test [3] was “inactive” each time.
For the compound `C[Si]1(C)O[Si](C)(C)O[Si](C)(C)O1`, in [6], the activation was -4.74%. Further, the compound was classed as inactive in [7]. In addition, the Potency entry in test [8] and in test [5] was “inactive” each time. Besides, in test [4], the activity change % (negative = inhibition) was 5.16%.
Turning to `Cc1c(Cl)cccc1Cl`, the Potency entry in test [1] and in [9] was “inactive” in each case. The activation in [2] was -6.09%. In addition, the activity change % (negative = inhibition) in [4] was -11.7%.
As to `CCCCOCCOCCO`, the Potency entry in test [1], in test [9], in test [3] and in test [5] was “inactive” in each case. In test [2], the activation was -5.88%. Further, the activity change % (negative = inhibition) in test [4] is 15.3%.
